This passage reports growth results from PubChem BioAssay (NCI).

Some test systems named below: SK-MEL-2 melanoma; EKVX NSCLC; SN12C renal; UO-31 renal; TK-10 renal; ACHN renal; CAKI-1 renal; A498 renal; CCRF-CEM leukemia; MOLT-4 leukemia; RPMI-8226 leukemia; OVCAR-8 ovarian; OVCAR-5 ovarian; OVCAR-4 ovarian; SK-OV-3 ovarian; IGROV1 ovarian; OVCAR-3 ovarian; HS 578T breast; NCI/ADR-RES ovarian.
Holding throughout (assay): NCI-60 one-dose screen, 48 h (100 = growth as untreated, 0 = no growth, -100 = all killed)
Conditions in all cases: 10 µM unless noted

SMILES strings stand for the structures. Compounds without any hit were thinned out: in the full panel of roughly 83,000, 20% have a hit.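 Note: values are percent growth. 100 is the growth of untreated cells, values between 100 and 0 indicate rising inhibition; between -100 and 0 indicates cell death.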 Unmarked numbers belong to inactive results. Active and inactive are the calls of the source. How the source made its calls: active means growth percent below 10; inactive means the rest.

`CCCCCCCCCOc1c(OC)cc(C2CC(=O)Nc3c2c(C)nn3-c2nc3ccccc3[nH]2)cc1OC` (stereo unspecified): the growth with SK-MEL-2 melanoma was -40.4% (active); with EKVX NSCLC, -83.5% (active); in the assay with SN12C renal, -33.3% (active); with UO-31 renal, -95.5% (active); in the assay on TK-10 renal it was 4.51% (active); in the assay on ACHN renal, -24.6% (active). Besides, the growth was -73.2% (active) in the assay on CAKI-1 renal; -35.3% (active) with A498 renal; 19.1% in the assay with CCRF-CEM leukemia; 11.2% in the assay with MOLT-4 leukemia; 10.1% in the assay on RPMI-8226 leukemia; -1.61% (active) in the assay on OVCAR-8 ovarian. Also, the growth in the assay with OVCAR-5 ovarian was -68.7% (active); in the assay on OVCAR-4 ovarian it was 1.92% (active); in the assay with SK-OV-3 ovarian, -62.7% (active); in the assay on IGROV1 ovarian, -51.1% (active); in the assay with OVCAR-3 ovarian it was -63.3% (active); in the assay on HS 578T breast it was -23% (active).

In the case of `Cc1ccc(C2SCC(=O)N2Cc2ccccc2)cc1` (stereo unspecified), the growth was 100% with SK-MEL-2 melanoma; 89.5% with EKVX NSCLC; 94.8% with SN12C renal; 83.8% in the assay with UO-31 renal; 99.5% in the assay on TK-10 renal; 100% in the assay with ACHN renal. Besides, the growth in the assay on CAKI-1 renal is 84.4%; in the assay on A498 renal it was 109%; in the assay on CCRF-CEM leukemia, 79.2%; in the assay with MOLT-4 leukemia it was 84%; with RPMI-8226 leukemia, 96.7%; in the assay on OVCAR-8 ovarian it was 98.8%. Besides, the growth in the assay with OVCAR-5 ovarian is 101%; in the assay with OVCAR-4 ovarian, 98.9%; in the assay on SK-OV-3 ovarian, 103%; in the assay on IGROV1 ovarian, 102%; in the assay on OVCAR-3 ovarian, 116%; with HS 578T breast it was 103%. Moreover, the growth in the assay with NCI/ADR-RES ovarian is 103%.

In the case of `COc1cc(/C=N/NC(=O)Cn2c(C(C)C)nc3ccccc32)ccc1O`, the growth with SK-MEL-2 melanoma was 105%; in the assay with EKVX NSCLC, 103%; with SN12C renal, 94.7%; in the assay with UO-31 renal it was 84.5%; in the assay on TK-10 renal, 106%; with ACHN renal, 99.6%. Further, the growth in the assay with CAKI-1 renal is 91.8%; in the assay with A498 renal it was 81.9%; in the assay with CCRF-CEM leukemia it was 94.5%; in the assay with MOLT-4 leukemia it was 93.6%; in the assay on RPMI-8226 leukemia it was 87%; in the assay on OVCAR-8 ovarian it was 98.8%. The growth is 94.6% with OVCAR-5 ovarian; 108% in the assay on OVCAR-4 ovarian; 100% in the assay with SK-OV-3 ovarian; 91.1% with IGROV1 ovarian; 108% in the assay on OVCAR-3 ovarian; 98.2% with HS 578T breast. In addition, the growth in the assay with NCI/ADR-RES ovarian is 99.3%.

As for `COc1ccc(-c2nc3ccc4[nH]ncc4c3c3c2CCCC3)cc1B(O)O`, the growth with SK-MEL-2 melanoma was 56.1%; in the assay on EKVX NSCLC, 17.7%; with SN12C renal, 52%; with UO-31 renal, 33.7%; with TK-10 renal, 49.5%; with ACHN renal, 20.9%. Moreover, the growth with CAKI-1 renal was -1.55% (active); in the assay with A498 renal, 8.27% (active); in the assay with CCRF-CEM leukemia it was 46.8%; in the assay on MOLT-4 leukemia it was 48.8%; in the assay with RPMI-8226 leukemia, 47.6%; in the assay with OVCAR-8 ovarian, 56.4%. In addition, the growth is 90.5% in the assay with OVCAR-5 ovarian; 74.8% with OVCAR-4 ovarian; 14.4% in the assay with SK-OV-3 ovarian; 35.6% in the assay with IGROV1 ovarian; 94.8% in the assay with OVCAR-3 ovarian; 0.224% (active) in the assay on HS 578T breast.

As to `COc1ccc(-c2nc(SCC(=O)Nc3nc(-c4ccccc4)cs3)[nH]c(=O)c2C#N)cc1`, the growth was 90.5% with SK-MEL-2 melanoma; 101% with EKVX NSCLC; 108% in the assay with SN12C renal; 59% in the assay with UO-31 renal; 117% with TK-10 renal; 104% with ACHN renal. Also, the growth in the assay on CAKI-1 renal is 82.8%; in the assay on A498 renal, 80.4%; in the assay on CCRF-CEM leukemia, 97.2%; in the assay on MOLT-4 leukemia it was 89.9%; with RPMI-8226 leukemia, 93%; with OVCAR-8 ovarian, 101%. Besides, the growth in the assay on OVCAR-5 ovarian was 84.6%; with OVCAR-4 ovarian, 109%; with SK-OV-3 ovarian it was 81.6%; in the assay with IGROV1 ovarian, 88.3%; in the assay on OVCAR-3 ovarian, 107%; in the assay on HS 578T breast it was 78%.

As to `CCC1(C2CCCC2)NC(=O)NC1=O` (stereo unspecified), the growth in the assay with SK-MEL-2 melanoma was 102%; in the assay with EKVX NSCLC, 105%; with SN12C renal, 99%; with UO-31 renal, 87.4%; in the assay on TK-10 renal, 113%; in the assay on ACHN renal, 93.8%. Besides, the growth in the assay on CAKI-1 renal was 100%; with A498 renal it was 100%; in the assay on CCRF-CEM leukemia it was 87.8%; in the assay with MOLT-4 leukemia, 110%; with RPMI-8226 leukemia, 91.3%; in the assay with OVCAR-8 ovarian it was 109%. For the same compound, the growth was 80.5% with OVCAR-5 ovarian; 113% in the assay with OVCAR-4 ovarian; 112% in the assay with SK-OV-3 ovarian; 97.5% in the assay on IGROV1 ovarian; 111% in the assay with OVCAR-3 ovarian; 98.9% in the assay with HS 578T breast.

With `COc1ccc(C2c3ccc4ccccc4c3Oc3nc(C)[nH]c(=O)c32)cc1` (stereo unspecified), the growth was 112% in the assay on SK-MEL-2 melanoma; 103% in the assay on EKVX NSCLC; 99.4% in the assay on SN12C renal; -97.5% (active) in the assay with UO-31 renal; 116% in the assay with TK-10 renal; 92.3% in the assay on ACHN renal. Further, the growth was 73.9% in the assay with CAKI-1 renal; 92.5% with A498 renal; 106% in the assay with CCRF-CEM leukemia; 115% in the assay on MOLT-4 leukemia; 102% in the assay on RPMI-8226 leukemia; 101% in the assay on OVCAR-8 ovarian. Further, the growth is 114% in the assay on OVCAR-5 ovarian; 113% in the assay with OVCAR-4 ovarian; 100% in the assay on SK-OV-3 ovarian; 95.8% in the assay with IGROV1 ovarian; 108% in the assay with OVCAR-3 ovarian; 96.3% in the assay with HS 578T breast.

On to `COc1ccc(NC(=O)CSc2nnc(-c3cc(-c4ccccc4)nc4ccccc34)n2-c2ccccc2)cc1`, for which the growth with SK-MEL-2 melanoma was 102%; in the assay with EKVX NSCLC it was 78.1%; with SN12C renal, 88.9%; in the assay with UO-31 renal it was 67%; with TK-10 renal, 117%; in the assay with ACHN renal it was 94.6%. Further, the growth in the assay on CAKI-1 renal is 80%; with A498 renal it was 74.3%; with CCRF-CEM leukemia it was 86.9%; in the assay with MOLT-4 leukemia, 80.2%; in the assay with RPMI-8226 leukemia, 90.1%; in the assay on OVCAR-8 ovarian, 90.4%. Moreover, the growth in the assay on OVCAR-5 ovarian is 99.2%; with OVCAR-4 ovarian it was 90.3%; with SK-OV-3 ovarian it was 102%; with IGROV1 ovarian, 92.5%; in the assay with OVCAR-3 ovarian it was 103%; in the assay on HS 578T breast, 94.7%. The growth in the assay with NCI/ADR-RES ovarian is 91.8%.

For the compound `c1csc(-c2c3ccc(=[N+]4CCCCC4)cc-3oc3cc(N4CCCCC4)ccc23)c1`, the growth with SK-MEL-2 melanoma was -68.5% (active); in the assay with EKVX NSCLC, -51.8% (active); with SN12C renal it was -65.1% (active); in the assay with UO-31 renal, -82.3% (active); in the assay on TK-10 renal, -92.5% (active); with ACHN renal it was -94.4% (active). For the same compound, the growth in the assay with CAKI-1 renal is -70.3% (active); in the assay on A498 renal, -96.4% (active); with CCRF-CEM leukemia, -19.7% (active); in the assay with MOLT-4 leukemia it was -28.7% (active); in the assay with RPMI-8226 leukemia, -39.1% (active); in the assay on OVCAR-8 ovarian, -33.5% (active). Also, the growth with OVCAR-5 ovarian is -83.1% (active); in the assay on OVCAR-4 ovarian, -54.3% (active); in the assay with SK-OV-3 ovarian, -89% (active); in the assay with IGROV1 ovarian, -67.1% (active); in the assay on OVCAR-3 ovarian, -96.9% (active); in the assay on HS 578T breast, -20.7% (active). For the same compound, the growth in the assay on NCI/ADR-RES ovarian was -38.9% (active).
